Data from PubChem BioAssay (NCATS).
Results filed as inconclusive are left out. Activity calls are given as the source filed them. Calls come from the whole dose curve; as a rule, active = well fitted inhibition curve with a large enough effect; inconclusive = small, poorly fitted or top-dose-only effect; inactive = flat fitted curve, though single readings scatter.

Molecular target: Phospholipid hydroperoxide glutathione peroxidase GPX4 (Homo sapiens) (UniProt P36969)
Experiment: Primary qHTS Assay for Inhibitors of Recombinant Selenoprotein Glutathione Peroxidase 4 (GPX4) (AID 1845192); note: nearly all actives have a fitted effect of over 65% in size
Conditions: recombinant GPX4, GR-coupled NADPH fluorescence, 15 min; series mostly up to 50 µM; activity change, negative = inhibition: at the top concentration
Summary of the method: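 NADPH consumption, followed by fluorescence at 340/450 nm between 0 and 15 min, reports GPX4 activity via coupled glutathione reductase (100 nM). Enzyme 200 nM was pre-exposed to compound 30 min; 0.5 mM cumene hydroperoxide and 1 mM GSH served as substrates.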
% is set by controls: 0 for no effect and ±100 for the full control effect.

Chain of Phospholipid hydroperoxide glutathione peroxidase GPX4 (Homo sapiens) (P36969 whole entry, looked up): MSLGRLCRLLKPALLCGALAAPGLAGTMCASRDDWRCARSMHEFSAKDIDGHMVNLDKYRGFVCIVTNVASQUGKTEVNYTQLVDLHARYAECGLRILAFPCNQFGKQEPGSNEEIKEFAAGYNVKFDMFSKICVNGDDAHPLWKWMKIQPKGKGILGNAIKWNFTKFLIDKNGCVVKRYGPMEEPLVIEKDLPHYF

Row | Compound | Potency | activity change, negative = inhibition
1 | C=CC(=O)Nc1cccc(Sc2nc(Nc3ccc(N4CCN(C)CC4)cc3)ncc2Cl)c1 | inactive | –
2 | Cc1cccc2c1CC[C@H](CN1CCC(c3c(Cl)cccc3Cl)CC1)C[C@@H]2O | – | -12.6% (inactive)
3 | N#Cc1ccc(Oc2ccc3c(c2)COB3O)cc1 | inactive | –
4 | Cc1ccc2c(c1)c1c(n2CCc2ccc(C)nc2)CCN(C)C1 | – | -9.91% (inactive)
5 | CCCCn1c(=O)n(Cc2ccccc2F)c(=O)c2[nH]c(Cc3ccc(NC(C)=O)cc3)nc21 | – | 11.4% (inactive)
6 | CC(=O)Nc1cccc(-n2c(=O)n(C3CC3)c(=O)c3c(Nc4ccc(I)cc4F)n(C)c(=O)c(C)c32)c1 | inactive | –
7 | C[C@@H](NC(=O)c1ncnc(N)c1Cl)c1ncc(C(=O)Nc2cc(C(F)(F)F)c(Cl)cn2)s1 | – | -9% (inactive)
8 | CN(C)CCOc1cc(-c2cn[nH]c2)ccc1NC(=O)C1COc2ccccc2O1 (stereo not given) | inactive | –
9 | Cn1c(=O)c(-c2c(Cl)cccc2Cl)cc2cnc(Nc3cccc(C(=O)O)c3)nc21 | – | 2.86% (inactive)
10 | Cc1nc2c([nH]1)CCN(C(=O)c1ccc(NC(=O)c3ccccc3-c3ccccc3)cc1)c1ccccc1-2 | – | -8.78% (inactive)
11 | Cc1c(C(=O)Nc2ccc(N3C[C@@H](C)O[C@@H](C)C3)nc2)cccc1-c1ccc(OC(F)(F)F)cc1 | inactive | –
12 | O=C(Nc1cccc(C(F)(F)F)c1)Nc1cc(S(=O)(=O)NC2CC2)ccc1-c1ccsc1 | – | -20.3% (inactive)
13 | O=C(CC12CC3CC(CC(C3)C1)C2)Nc1cccc2nc(NCCNCCO)ccc12 | – | 13.3% (inactive)
14 | COC(=O)N1CCN(Cc2cccc(NC(=O)Nc3ccc(C)nc3)c2F)CC1 | – | 18% (inactive)
15 | CS(=O)(=O)c1ccc(C2=C(c3ccccc3)C(=O)OC2)cc1 | inactive | –
